This note sets out measurements from PubChem BioAssay (NCATS).

Test [1] is described as follows: Cell Viability - LYMP2-006 (AID 978). Further: series mostly up to about 92 µM; nearly all actives have a fitted effect of over 60% in size. In short, it runs like this:
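Human lymphoblastoid cells, 2500 per well, were preincubated 5 hr at 37 C, then exposed to compounds for 24 hr at 37 C in complete medium. Viability was read as intracellular ATP by CellTiter-Glo luminescence; AC50 from Hill-equation fits of qHTS concentration-response data.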

Test [2] is described as follows: Cell Viability - LYMP2-007 (AID 979).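 Further: cells exposed to compound for 24 h before reading; nearly all actives have a fitted effect of over 60% in size.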 In short, it runs like this: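 Measured via luciferase-based ATP quantitation: lymphoblastoid cells, 24 hr compound exposure at 37 C, AC50 from Hill fits.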
The nature of test [3]: Cell Viability - LYMP2-008 (AID 980). Further: nearly all actives have a fitted effect of over 60% in size. In short, it runs like this:
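Measured: ATP-dependent luminescence, proportional to viable cell number, in human lymphoblastoid cells treated 24 hr with compound in complete culture medium. Values are AC50s from Hill-equation modelling of qHTS titrations.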

The nature of test [4]: Cell Viability - LYMP2-010 (AID 981). Further: nearly all actives have a fitted effect of over 55% in size. Further: potency means the concentration at half of the fitted maximal effect. In short, it runs like this:
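This 24 hr viability screen uses LYMP2-010 lymphoblastoid cells, quantifies ATP via luciferase luminescence, and derives AC50 from Hill fits of qHTS concentration-response data.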

The nature of test [5]: Cell Viability - LYMP2-012 (AID 982).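 Further: cellular ATP by luciferase luminescence where a drop means cytotoxicity; cells exposed to compound for one day before reading; nearly all actives have a fitted effect of over 55% in size.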
Test [6] in a line: Cell Viability - LYMP2-014 (AID 983). Further: series mostly up to about 92 µM; nearly all actives have a fitted effect of over 50% in size. In short, it runs like this:
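Quantitative HTS in lymphoblastoid cells: 24 hr compound exposure, then CellTiter-Glo ATP luminescence. Positive control was tetraoctylammonium bromide, 6.4pM to 92 uM.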

Test [7] is described as follows: Cell Viability - LYMP2-016 (AID 984). Further: nearly all actives have a fitted effect of over 55% in size. In short, it runs like this: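 Human lymphoblastoid cells (LYMP2-016), 2500/well in complete medium, preincubated 5 hr at 37 C, then compound-treated 24 hr at 37 C. Intracellular ATP read by CellTiter-Glo luminescence after 30 min at room temperature; AC50 from Hill-equation concentration-response fits.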
A short description of test [8]: Cell Viability - LYMP2-018 (AID 985). Further: nearly all actives have a fitted effect of over 50% in size. Further: potency means the concentration at half of the fitted maximal effect. In short, it runs like this:
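In this qHTS viability assay, cells are treated for 24 hr and cellular ATP is quantified by luciferase-based luminescence, with tetraoctylammonium bromide as positive control.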

The nature of test [9]: Cell Viability - LYMP2-024 (AID 988). Further: nearly all actives have a fitted effect of over 60% in size. In short, it runs like this:
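Cells at 2500 per well received compound for 24 hr after a 5 hr settling period. Viability was scored by CellTiter-Glo luminescence, with AC50 from Hill fits.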

A short description of test [10]: Cell Viability - LYMP2-026 (AID 989). Further: nearly all actives have a fitted effect of over 50% in size. In short, it runs like this:
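Acute toxicity screen in complete culture medium, with 24 hr compound exposure at 37 C. Viability read as cellular ATP via luciferase reaction, with tetraoctylammonium bromide (6.4pM to 92 uM) as positive control.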

Records with an inconclusive call do not appear. Activity calls are given as the source filed them. The call rests on the fitted dose curve; in most records, active means well fitted cell-killing curve with a large enough effect; inconclusive means small, poorly fitted or top-dose-only effect; inactive means flat fitted curve, though single readings scatter.

As for `CCC(C)(C)c1ccc(O)cc1`, the molecule was classed as inactive in test [1], in test [2], in [3], in test [5], in [6] and in test [7]. Also, the molecule was called inactive in test [9] and in test [10]. Moreover, the Potency entry in test [4] and in test [8] was “inactive” in each case.

In the case of `CN1C[C@H](C(=O)N[C@]2(C)O[C@@]3(O)[C@@H]4CCCN4C(=O)[C@H](Cc4ccccc4)N3C2=O)C=C2c3cccc4[nH]cc(c34)C[C@H]21`, the molecule was called inactive in test [1], in test [2], in [3], in test [6] and in [10]. In addition, the Potency entry in test [8] was “inactive”.

Consider `COP(=S)(OC)Oc1ccc(SC)c(C)c1`, for which the molecule was called inactive in test [1], in test [2], in test [3], in test [5], in test [6] and in test [7]. The outcome in test [9] and in test [10] was inactive. The Potency entry in test [4] and in [8] was “inactive” in each case.

Regarding `Oc1ccc(Cl)cc1`, the call in [1], in test [2], in [3], in [5], in test [6] and in test [7] was inactive. Further, the call in test [9] and in test [10] was inactive. For the same molecule, the Potency result in [4] and in test [8] was “inactive” in each case.

In the case of `Nc1ccccc1`, the outcome in [1], in [2], in test [3], in test [5], in [6] and in test [7] was inactive. Further, the call in test [9] and in [10] was inactive. Further, the Potency entry in [4] and in [8] was “inactive” each time.

As for `C[C@]12CCC(=O)C=C1CC[C@@H]1[C@@H]2CC[C@]2(C)C(=O)CC[C@@H]12`, the result in [1], in test [2], in test [3], in [5], in [6] and in test [7] was inactive. In addition, the result in test [9] and in [10] was inactive. In addition, the Potency entry in test [4] and in test [8] was “inactive” throughout.

`Clc1ccc(C(c2ccc(Cl)cc2)C(Cl)(Cl)Cl)cc1`: the call in [1], in test [2], in [3], in test [5], in test [6] and in [7] was inactive. The molecule was called inactive in test [9] and in test [10]. Further, the Potency entry in [4] and in test [8] was “inactive” each time.

With `CC(C)c1cccc(C(C)C)c1O`, the call in [1], in test [2], in test [3], in test [5], in test [6] and in [7] was inactive. For the same molecule, the molecule was called inactive in test [9] and in test [10]. Also, the Potency entry in test [4] and in test [8] was “inactive” throughout.

On to `Nc1ccccc1C(=O)O`, for which the outcome in test [1], in [2], in test [3], in test [5], in test [6] and in test [7] was inactive. The outcome in [9] and in test [10] was inactive. In addition, the Potency result in test [4] and in [8] was “inactive” throughout.

`CCCC(C)(COC(N)=O)COC(N)=O`: the call in test [1], in test [2], in test [3], in test [5], in test [6] and in test [7] was inactive. Moreover, the outcome in test [9] and in test [10] was inactive. For the same molecule, the Potency result in test [4] and in [8] was “inactive” throughout.

With `NCCc1ccc(O)cc1`, the result in test [1], in [2], in [3], in test [5], in test [6] and in [7] was inactive. Moreover, the result in [9] and in test [10] was inactive. The Potency result in [4] and in test [8] was “inactive” in each case.

In the case of `CC(C)NC(C)C`, the call in [1], in test [2], in test [3], in test [5], in [6] and in [7] was inactive. Besides, the result in [9] and in test [10] was inactive. Besides, the Potency result in [4] and in [8] was “inactive” each time.

`COc1cc(OC)c(OC)cc1C=O`: the outcome in test [1], in test [2], in test [3], in test [5], in [6] and in test [7] was inactive. The call in test [9] and in test [10] was inactive. Besides, the Potency entry in test [4] and in test [8] was “inactive” throughout.

`C[C@]12CCC(=O)C=C1CC[C@@H]1[C@@H]2CC[C@@]2(C)[C@H]1CC[C@]2(C)O`: the molecule was classed as inactive in test [1], in [2], in test [3], in [6], in [7] and in test [9]. Further, the molecule was called inactive in test [10]. The Potency entry in test [4] and in test [8] was “inactive” throughout.

Regarding `C[C@]1(O)CC[C@H]2[C@@H]3CCC4=CC(=O)CC[C@]4(C)[C@@]3(F)[C@@H](O)C[C@@]21C`, the result in [1], in test [2], in [3], in test [5], in test [6] and in [7] was inactive. For the same molecule, the result in test [9] and in test [10] was inactive. For the same molecule, the Potency result in [4] and in test [8] was “inactive” throughout.

With `COC(=O)C(c1ccccc1)C1CCCCN1` (configuration not stated), the outcome in test [1], in [2], in [3], in [5], in test [6] and in test [7] was inactive. Also, the result in test [10] was inactive. Moreover, the Potency entry in test [4] and in test [8] was “inactive” each time.

In the case of `O=P1(N(CCCl)CCCl)NCCCO1` (configuration not stated), the molecule was called inactive in test [1], in [2], in test [3], in test [5], in test [6] and in test [7]. Besides, the molecule was classed as inactive in test [9] and in test [10]. The Potency result in [4] and in [8] was “inactive” throughout.

On to `O=C(O)CCCc1ccc(N(CCCl)CCCl)cc1`, for which, in [1], the molecule was called inactive. Also, the Potency in [4] and in test [8] was 31.6 µM (active) in each case.

As to `CCOC(=O)CC(SP(=S)(OC)OC)C(=O)OCC` (configuration not stated), the outcome in test [1], in test [2], in test [3], in [5], in test [6] and in [7] was inactive. Further, the call in [9] and in test [10] was inactive. Further, the Potency result in test [4] and in test [8] was “inactive” each time.
